In PubChem BioAssay (NCI):
Values joined by “and” are separate entries in the source; they are usually repeats but may differ in a detail not shown here. Equal entries are not always repeated. About 83,000 compounds went through this panel and 20% of them were active in at least one assay; those are over-represented in the sample as a whole.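 Single-dose data. Exposure time 48 hours. Values below 10 considered active.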 Active and inactive are the calls of the source.

What was measured:
Assay in all cases: NCI-60 one-dose screen, 48 h (100 = growth as untreated, 0 = no growth, -100 = all killed)
Conditions in all cases: 10 µM unless noted
SR leukemia = test system: SR leukemia
RPMI-8226 leukemia = test system: RPMI-8226 leukemia
OVCAR-8 ovarian = test system: OVCAR-8 ovarian
OVCAR-5 ovarian = test system: OVCAR-5 ovarian
OVCAR-4 ovarian = test system: OVCAR-4 ovarian
SK-OV-3 ovarian = test system: SK-OV-3 ovarian
OVCAR-3 ovarian = test system: OVCAR-3 ovarian
HS 578T breast = test system: HS 578T breast
NCI/ADR-RES ovarian = test system: NCI/ADR-RES ovarian
IGROV1 ovarian = test system: IGROV1 ovarian

Measured: growth

COc1ccc(NC2=C(I)C(=O)C(C)=C(C)C2=O)cc1
active: RPMI-8226 leukemia 2.98% | OVCAR-8 ovarian -19.2% | OVCAR-4 ovarian -84.6% | OVCAR-3 ovarian -17.1% | NCI/ADR-RES ovarian -20%
inactive: SR leukemia 12.3% | OVCAR-5 ovarian 53.9% | SK-OV-3 ovarian 91.8% | HS 578T breast 85.6%

CS(=O)(=O)Nc1cccc(-n2c(COc3ccc(OC(F)(F)F)cc3)nc3ccccc32)c1
inactive: SR leukemia 68.3% and 83.2% | RPMI-8226 leukemia 76.7% and 98.1% | OVCAR-8 ovarian 93.1% and 110% | OVCAR-5 ovarian 124% | OVCAR-4 ovarian 84.9% and 104% | IGROV1 ovarian 56.4% and 111% | OVCAR-3 ovarian 107% and 112% | HS 578T breast 47.9% and 101% | NCI/ADR-RES ovarian 88.2% and 107%

COc1ccc(-c2cc(-c3cc(OC)c(OC)c(OC)c3)[nH]c(=O)c2C#N)cc1
active: OVCAR-4 ovarian 7.74%
inactive: SR leukemia 80.8% | RPMI-8226 leukemia 72.2% | OVCAR-8 ovarian 13.4% | OVCAR-5 ovarian 79.1% | SK-OV-3 ovarian 30.7% | IGROV1 ovarian 36.7% | OVCAR-3 ovarian 102% | HS 578T breast 24.2% | NCI/ADR-RES ovarian 42.2%

COc1ccc2[nH]c(=O)c(CSc3ccccc3Nc3nccc(-c4ccc5c(c4)OCO5)n3)cc2c1
inactive: SR leukemia 67.3% | RPMI-8226 leukemia 68.2% | OVCAR-8 ovarian 79.2% | OVCAR-5 ovarian 103% | OVCAR-4 ovarian 61.1% | SK-OV-3 ovarian 112% | OVCAR-3 ovarian 92.3% | HS 578T breast 89.4% | NCI/ADR-RES ovarian 74.3%

CC1=C(C)C(=O)C(NCCN2CCOCC2)=C(Br)C1=O
active: OVCAR-5 ovarian 4% | OVCAR-4 ovarian -67.4% | OVCAR-3 ovarian -26.9%
inactive: SR leukemia 55.9% | RPMI-8226 leukemia 58.6% | OVCAR-8 ovarian 16.3% | SK-OV-3 ovarian 87.5% | IGROV1 ovarian 31.4% | HS 578T breast 60.4% | NCI/ADR-RES ovarian 86.4%

N#C/C(=C/c1ccc(Cl)cc1)c1nnc(NC(=O)c2ccc(-n3c(=O)[nH]c4ccccc4c3=O)cc2)s1
inactive: SR leukemia 62.7% | RPMI-8226 leukemia 70.4% | OVCAR-8 ovarian 46% | OVCAR-5 ovarian 83.9% | OVCAR-4 ovarian 75.3% | SK-OV-3 ovarian 85% | OVCAR-3 ovarian 84.6% | HS 578T breast 34.1% | NCI/ADR-RES ovarian 81.5%

CCN1C(=O)N(CC)C2NNC(Sc3c(C(=O)O)c4ccccc4n(CCC(C)C)c3=O)=NC21 (stereo not drawn)
inactive: RPMI-8226 leukemia 10.3% | OVCAR-5 ovarian 21.4% | OVCAR-4 ovarian 46.5% | SK-OV-3 ovarian 35.8%
active: SR leukemia 6.32% | OVCAR-8 ovarian 5.92% | OVCAR-3 ovarian -25.4% | HS 578T breast -14.6% | NCI/ADR-RES ovarian -35.4%

O=C(c1ccc(O)cc1)C1[C@H](c2ccc(Cl)cc2)[C@@H](c2ccccc2)NC12C(=O)Nc1ccc(Br)cc12 (stereo partly drawn)
inactive: SK-OV-3 ovarian 22%
active: SR leukemia -52.7% | RPMI-8226 leukemia 3.14% | OVCAR-8 ovarian 5.82% | OVCAR-5 ovarian -19.4% | OVCAR-4 ovarian -8.82% | OVCAR-3 ovarian 2.42% | HS 578T breast -5.94% | NCI/ADR-RES ovarian -37.2%

COc1cc(/C=C/C(=O)c2ccc(S(=O)(=O)NCCNc3nc(N(C)C)nc(N4CCOCC4)n3)cc2)cc(OC)c1OC
inactive: SK-OV-3 ovarian 60.3% | HS 578T breast 19.9%
active: SR leukemia -28.2% | RPMI-8226 leukemia -14.5% | OVCAR-8 ovarian -49.5% | OVCAR-5 ovarian -33.1% | OVCAR-4 ovarian 8.16% | OVCAR-3 ovarian -42.2% | NCI/ADR-RES ovarian -39.1%

ClC(Cn1ncc2c(Nc3cccc(Br)c3)nc(SCCN3CCOCC3)nc21)c1ccc(Br)cc1 (stereo not drawn)
active: SR leukemia -26.7% | RPMI-8226 leukemia 1.13% | HS 578T breast -19.9% | NCI/ADR-RES ovarian 0.769%
inactive: OVCAR-8 ovarian 10.2% | OVCAR-5 ovarian 18.1% | OVCAR-4 ovarian 34.6% | SK-OV-3 ovarian 19.4% | IGROV1 ovarian 28.3% | OVCAR-3 ovarian 33.2%

Cc1nc2sccn2c1-c1nnc(SCC(C)C)o1
inactive: SR leukemia 44.8% | RPMI-8226 leukemia 57.9% | OVCAR-8 ovarian 93.2% | OVCAR-5 ovarian 90.5% | OVCAR-4 ovarian 86% | SK-OV-3 ovarian 102% | OVCAR-3 ovarian 104% | HS 578T breast 88.7% | NCI/ADR-RES ovarian 79%

CS(=O)(=O)Nc1cc(-c2ccc3ncnc(N4CCc5cc(F)c(Cl)cc54)c3c2)cnc1Cl
inactive: OVCAR-8 ovarian 13.3% | OVCAR-5 ovarian 11.1% | OVCAR-4 ovarian 10.6% | NCI/ADR-RES ovarian 12.1%
active: SR leukemia -31.9% | RPMI-8226 leukemia -9.06% | SK-OV-3 ovarian -17.5% | OVCAR-3 ovarian -22.6% | HS 578T breast -31.8%

COc1ccc(NC(=O)CSc2nnc(-c3ccc(-c4nc5ccc(Cl)cc5[nH]4)cc3)o2)cc1
active: OVCAR-8 ovarian 2.41%
inactive: SR leukemia 18.5% | RPMI-8226 leukemia 46.3% | OVCAR-5 ovarian 59.8% | OVCAR-4 ovarian 33.8% | SK-OV-3 ovarian 55% | OVCAR-3 ovarian 41% | HS 578T breast 24.7% | NCI/ADR-RES ovarian 48%

O=C1CC(c2ccc(I)cc2)OC2C=Cc3ccccc3C12 (stereo not drawn)
inactive: SR leukemia 88.9% | RPMI-8226 leukemia 87.2% | OVCAR-8 ovarian 104% | OVCAR-5 ovarian 115% | OVCAR-4 ovarian 96.7% | SK-OV-3 ovarian 96.7% | OVCAR-3 ovarian 125% | HS 578T breast 104% | NCI/ADR-RES ovarian 104%

Cc1cc(C(NC(=O)C2CC3(CC(Nc4cccc5c4C(=O)N(C4CCC(=O)NC4=O)C5=O)C3)C2)c2ccc3c(c2)OC(F)(F)O3)c(O)c2ncccc12 (stereo not drawn)
inactive: SR leukemia 10.6% | RPMI-8226 leukemia 15% | OVCAR-5 ovarian 35.1% | OVCAR-4 ovarian 35% | OVCAR-3 ovarian 16.1% | HS 578T breast 29.3% | NCI/ADR-RES ovarian 12.2%
active: OVCAR-8 ovarian 4.53% | SK-OV-3 ovarian -4.52% | IGROV1 ovarian 6%

O=C(CSc1nnc(-c2ccc(-c3nc4ccccc4[nH]3)cc2)o1)Nc1ccc(Cl)cc1
inactive: OVCAR-5 ovarian 47.1% | OVCAR-4 ovarian 45.1% | SK-OV-3 ovarian 83.1% | OVCAR-3 ovarian 20.8% | HS 578T breast 63.1% | NCI/ADR-RES ovarian 30%
active: SR leukemia 2.31% | RPMI-8226 leukemia 7.96% | OVCAR-8 ovarian -18%
